Our source for the survival values is PubChem BioAssay AID463173 (ICCB-Longwood Screening Facility, Harvard Medical School, 2010).

About 4,300 (8.3%) of roughly 52,000 compounds were called active. No stated cut-off is given here; in the data, active means survival mostly below about 52% (no sharp cut-off); inactive means mostly above about 56%. What follows is part of a selection rich in actives, with near analogues and random picks from the rest.

The experiment relates to DeltatarO mutant. The experiment in a line: growth inhibition of S. aureus wild type versus tarO mutant, primary screen, teichoic acid synthesis inhibitors, RN4220, OD600 (AID 463173). To be noted: OD600, 18 h, active compounds read low, screened at 18.75 µg/mL (by protocol).
As for `COc1ccc(NC(=O)CC2C(=O)N(c3ccccc3)C(=O)N2CCc2sccc2C)cc1` (configuration not stated), the survival is 65% (inactive).

Turning to `CCOc1ccc(OCC)c(NC(=O)C2CCCN(S(=O)(=O)c3cc(Br)cc4c3N(C(=O)CC)CC4)C2)c1` (configuration not stated), the survival is 100% (inactive).

On to `O=C(COc1ccc(F)cc1)Nc1cccc(OCc2cc(=O)n3ccccc3n2)c1`, for which the survival was 102% (inactive).

For the compound `Cc1ccc(S(=O)(=O)Nc2cc3c(cc2Cl)n(C)c(=O)c(=O)n3C)cc1`, the survival is 83% (inactive).

With `COc1cc(OC)cc(-n2c(=O)c3ccccc3n(CC(=O)NCCc3ccc(OC)c(OC)c3)c2=O)c1`, the survival is 83% (inactive).

As for `CCC(C)NC(=O)CSc1nc2cc3c(cc2c(=O)n1CCCCCC(=O)NCc1ccc2c(c1)OCO2)OCO3` (configuration not stated), the survival is 84% (inactive).

Take `CCCCn1c(=O)nc2n(-c3ccc(F)cc3)c3ccccc3cc-2c1=O`: the survival is 41% (active).

`Cc1ccc(NC(=O)N2CCC(CN3CCCC3)CC2)c(C)c1`: the survival was 80% (inactive).

For the compound `CCOC(=O)C1(C)C=C(Nc2cccc(C)c2)C(=O)N1c1ccccc1` (configuration not stated), the survival was 15% (active).

`Cc1ccc(C(=O)Nc2nc(-c3ccccc3)ns2)cc1`: the survival was 59% (inactive).

In the case of `O=C(NCCCN1CCN(c2ccccc2F)CC1)c1ccc2nc(CCc3ccccc3)oc2c1`, the survival is 87% (inactive).

As to `C/C(=N\NC(N)=O)C1CC(Cc2ccccc2)C(=O)O1` (configuration not stated), the survival is 57% (inactive).

In the case of `CCCCN1CC(c2nc3ccccc3n2CCCCOc2cc(C)ccc2C)CC1=O` (configuration not stated), the survival was 15% (active).

Take `O=S(=O)(c1ccc2[nH]c3c(c2c1)CCCCC3)N1CCN(c2ccccc2)CC1`: the survival is 91% (inactive).

Regarding `COc1ccccc1N1CCN(C(=O)CNS(=O)(=O)c2ccc(Br)s2)CC1`, the survival was 116% (inactive).

As for `Cc1ccc(CNC(=O)Cn2c(=O)ccc3cc(S(=O)(=O)N4CCCC4)ccc32)cc1`, the survival was 92% (inactive).

For `O=C(Nc1ccc(C(=O)OCc2cc(=O)n3nc(C4CC4)sc3n2)cc1)c1cccc(F)c1`, the survival was 67% (inactive).

In the case of `Cc1ccc(C(=O)c2oc3ccccc3c2NC(=O)C(C)Oc2ccccc2Cl)cc1` (configuration not stated), the survival was 40% (active).

Consider `O=C(Nc1ccccn1)c1cccs1`, for which the survival was 109% (inactive).

Regarding `O=C(CCS(=O)(=O)c1nc(-c2cccs2)cc(C(F)(F)F)n1)Nc1ccc(Br)cc1`, the survival was 61% (inactive).

On to `CCCn1c(=O)n(-c2ccccc2Cl)c(=O)c2sc3ccccc3c21`, for which the survival was 95% (inactive).

Consider `Cc1c(C(=O)N(C)C)sc2c1c(=O)n(-c1ccc(Cl)c(Cl)c1)c(=O)n2CC(=O)Nc1cccc(C(F)(F)F)c1`, for which the survival was 46% (active).

`CC1=C(c2ccc(C(C)C)cc2)S(=O)(=O)N=C1N1CCC(C(=O)NCCc2ccco2)CC1`: the survival is 6% (active).

As for `CCOC(=O)C1CCCN(C(=O)c2ccc3c(c2)N(Cc2cccc(Cl)c2)C(=O)c2ccccc2S3(=O)=O)C1` (configuration not stated), the survival was 64% (inactive).

Turning to `COC(=O)c1cccc(NC(=O)Nc2cc(C(=O)NCc3cccc(F)c3)ccc2N2CCCC2)c1`, the survival is 91% (inactive).

`Cc1ccc(-n2ncc3c(NCCC4=CCCCC4)ncnc32)cc1`: the survival was 20% (active).

Consider `Clc1ccc(-c2nnn3c2nc(N2CCCCC2)c2ccccc23)cc1`, for which the survival was 25% (active).

In the case of `CCCC(=O)N1CCCC(c2nc(-c3ccc(OC)cc3)no2)C1` (configuration not stated), the survival is 82% (inactive).

With `Clc1ccc(OCc2nc(-c3ccc(-n4cccc4)cc3)no2)cc1`, the survival was 163% (inactive).

In the case of `COc1ccc(NC(=O)NCCc2c(C)nn(C)c2C)c(OC)c1`, the survival is 90% (inactive).

Take `COc1ccc(NC(=O)C(Cc2c[nH]c3ccccc23)NC(=O)OC(C)(C)C)cc1` (configuration not stated): the survival is 48% (inactive).

With `CCC(=O)Oc1c(Sc2ccc(C)cc2)c(C)nn1-c1ccccc1`, the survival was 71% (inactive).
